# 3T3 cytotox: Cytotoxic Profiling in NIH 3T3 Cell Line of Diverse Libraries Using Quantitative High-Throughput Screening; NIH 3T3 viability, CellTiter-Glo ATP luminescence, 48-72 h; Potency, µM (titrated, usually from 96.7 µM), for inactives: top-dose activity change, negative = cytotoxicity, usual class: inhibitors; 94,000 tested, 4.3% active; AID 1345082, 2018; also: % is scaled to controls: 0 for no effect and ±100 for the full control effect; nearly all actives have a fitted effect of over 55% in size
#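 Cells were seeded at 400 per well, treated with pin-transferred compound, and kept 48 or 72 hr at 37 °C before CellTiter-Glo addition and luminescence imaging of cellular ATP.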
# HEK cytotox: Cytotoxic Profiling in HEK 293 Cell Line of Diverse Libraries Using Quantitative High-Throughput Screening; HEK 293 viability, ATP luminescence (CellTiter-Glo), 48-72 h; Potency, µM (titrated, usually from 115 µM), inactives show at the top dose activity change, negative = cytotoxicity, hits mostly inhibitors; 94,000 tested, 6.6% active; AID 1345083, 2018; also: % is scaled to controls: 0 for no effect and ±100 for the full control effect; nearly all actives have a fitted effect of over 60% in size
#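 HEK 293 seeded at 250 cells/well receive compound via pintool. After 48 or 72 hr at 37 degree Celsius, 5% CO2 and 95% humidity, CellTiter-Glo is dispensed and luminescence read following 10 min at room temperature.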
# FLuc inh-1: Firefly luciferase inhibition profiling of diverse chemical library using quantitative high-throughput screening; purified P. pyralis luciferase, luminescence, biochemical; Potency, µM (titrated, usually from 115 µM), hits mostly inhibitors; 76,000 tested, 2.5% active; AID 1347043, 2019; also: % is scaled to controls: 0 for no effect and ±100 for the full control effect; nearly all actives have a fitted effect of over 65% in size
#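 FLuc 10nM, D-luciferin 10uM, ATP 10uM, Mg acetate 10mM, Tris acetate pH 7.5, Tween/BSA; cpd qHTS; enzyme added last; CCD luminescence.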
# hNpr1 antagonist: Natriuretic polypeptide receptor (hNpr1) antagonism - Primary qHTS. 76,000 tested, 1.6% active. AID 1347048, 2019. HEK293 hNpr1 GloSensor cGMP, ANP-stimulated luminescence. Potency, µM (highest dose often 46.3 µM), for inactives: top-dose activity change, negative = inhibition, most hits filed as inhibitors. Atrial natriuretic peptide receptor 1 (Homo sapiens), P16066; calls by dose curve; also: % is scaled to controls: 0 for no effect and ±100 for the full control effect; nearly all actives have a fitted effect of over 60% in size
#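 HEK293 cells stably expressing human Npr1 and cGMP GloSensor pGS-40F, loaded 2 h with 2% GloSensor reagent, given compound 30 min at room temperature. Luminescence read before and 20 min after 0.1 nM hNppA.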
# FLuc SDR -ATP: Firefly luciferase (FLuc-C-HiBiT) SDR gain of signal screen - without ATP; shares compounds with FLuc inh-1; Purified FLuc-C-HiBiT, Nano-Glo HiBiT luminescence, no ATP; Potency, µM (top dose mostly 32.7 µM), inactives show at the top dose activation (signal gain), most hits filed as activators; 1,300 tested, 7.8% active; AID 1963318, 2024; also: nearly all actives have a fitted effect of over 55% in size
# FLuc SDR ATP: Firefly luciferase (FLuc-C-HiBiT) SDR gain of signal screen - plus ATP. 1,300 tested, 8.7% active. purified FLuc-C-HiBiT + ATP, HiBiT complementation luminescence. Potency, µM (highest dose often 32.7 µM), inactives show at the highest dose activation (gain of signal), hits mostly activators. shares compounds with FLuc inh-1;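 also: signal reports ligand binding via conformational change of the enzyme rather than luciferase catalysis; % of control where 0% means no effect; nearly all actives have a fitted effect of over 55% in size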
# FLuc inh-2: Firefly luciferase (FLuc-C-HiBiT) enzymatic inhibition screen - Functional assay; shares compounds with FLuc inh-1; purified FLuc-C-HiBiT enzyme, luciferin luminescence; 1,300 tested, 42% active; Potency, µM (doses to about 32.7 µM), without a hit: top-dose activity change, negative = inhibition, actives largely listed as inhibitors; also: % is scaled to controls: 0 for no effect and ±100 for the full control effect; nearly all actives have a fitted effect of over 70% in size
# An asterisk follows results filed as active; i = inactive; ? = inconclusive; . = no result shown; [ ] = remark or other dose. This is a sample that favours compounds with a hit; in the whole collection about 11% have one here. Unless noted, calls follow the shape of the dose curve; as a rule, active = well fitted curve in the direction sought with a large enough effect; inconclusive = small, poorly fitted or top-dose-only effect, or another doubt; inactive = no such curve, though single readings can be large; an effect the other way counts as inactive or inconclusive. Potency is read from the fitted curve at half-maximal effect.
SMILES,3T3 cytotox,HEK cytotox,FLuc inh-1,hNpr1 antagonist,FLuc SDR -ATP,FLuc SDR ATP,FLuc inh-2
Cc1ccc(-n2ncc3c(N4CCCC(C)C4)ncnc32)cc1C (stereo unspecified),.,.,.,.,3.5µM*,1.2µM*,0.16µM*
O=C(CCc1ccccc1)N1CCCC(Cc2nncn2CC2CC2)C1 (stereo unspecified),-21%,-3%,.,.,.,.,.
COc1ccc(C(=O)NC2CCN(c3ccnc4ccnn34)CC2)cc1,-13%,-12%,.,.,.,.,.
CN(Cc1cccnc1)c1ccc(-c2nc(COc3ccccc3)no2)cn1,?,25µM*,7.9µM*,10µM*,18%,18%,?
CC1=C[C@@H](CNCc2ccccc2O)[C@H](C(C)C)C[C@H]1Cc1nc2c(C)cccc2[nH]1,?,?,i,?,.,.,.
CC(C)c1ccc(C(=O)Nc2cccc3cccnc23)cc1,.,.,.,.,18%,12%,?
CCc1ccc(S(=O)(=O)N2CCN(C3CCN(CCC(C)C)C3=O)CC2)cc1 (stereo unspecified),?,?,i,-13%,.,.,.
CCc1cccc(-n2nnc(-c3nsc(NC(=O)c4cccs4)n3)c2C)c1,.,.,.,.,13%,14%,-19%
C[C@@H]1CN(C(=O)Cc2cccnc2)C[C@H]1c1nc(-c2ccncc2)no1,i,15%,i,3%,.,.,.
COc1ccc2cc(C3CN(C(=O)c4cccc(CO)n4)CCO3)ccc2c1 (stereo unspecified),-32%,?,3.5µM*,?,23%,?,?
Cc1ccc(C2=NC3(CCN(C(=O)c4cccc(N(C)C)c4)CC3)ON2)cc1,-24%,-24%,14µM*,-17%,21%,?,?
O=C(O)c1cccc(-c2noc(-c3ccc(Cl)cc3)n2)c1,.,.,.,.,2.8µM*,0.005µM*,0.0022µM*
Clc1cccc(-n2ncc3c(N4CCCCC4)ncnc32)c1,.,.,.,.,6.2µM*,?,0.99µM*
O=C(O)CCn1ncc2cc(OCC3CCN(C(=O)C4CC4)CC3)ccc21,?,i,?,8%[70.6 µM],.,.,.
CNC(=O)c1cc(C2CC2)nc2onc(C3CCCN3C(=O)c3ccccc3C)c12 (stereo unspecified),-12%,-18%,.,.,.,.,.
O=C(NCC1CCCCC1)c1ccc2nc(-c3cccnc3)oc2c1,-23%[138 µM],-13%[172 µM],.,.,.,.,.
O=C(Nc1ccccc1-c1nc2ccccc2s1)c1ccccc1F,.,.,.,.,10%,9%,-6%
CN1CCOc2nc(-c3ccc(Oc4ccccc4)cc3)ncc2C1=O,?,?,4.5µM*,25µM*,21%[49.3 µM],19%[49.3 µM],?
Fc1ccc(-n2ncc3c(N4CCCCCC4)ncnc32)cc1,.,.,.,.,?,?,1.2µM*
Cc1nn(-c2ccccn2)c(C)c1[C@@H]1C=C[C@@H](NC(=O)CCC(=O)O)C1,-9%[174 µM],-23%[172 µM],i,0%[70.6 µM],.,.,.
O=C(Nc1ccc2c(c1)OCCO2)N1CCC(c2nc(C3CCOCC3)no2)CC1,-18%,-4%,10µM*,1%,19%,15%,?

# From PubChem
